# Test results from the supplement of paper PMC10849652.
# Targets with a hit are over-represented here; the source holds about 7,900 in all. About 0.6% of all pairs of compound and target were hits. A number with no mark means an inactive call.
# Tests used:
# Experiment in all cases: log2 fold change, soluble protein after heating vs DMSO (PISA); higher = thermal stabilisation; K562 cells, 10 uM, 30 min; active = over 0.2 and 3.5 SD of the protein, either way, in both replicates (recomputed)
# [1] = compound: CC1=C(C=C(C=C1)NC(=O)C2=CC(=CC=C2)C(C)(C)C#N)NC3=CC4=C(C=C3)N=CN(C4=O)C
# How it was run: (§1)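 K562 cells (2×10^6 cells/mL) were treated with 10 μM compound for 30 min, and aliquots were heated for 3 min over 48°C-58°C. Pooled aliquots were extracted in PBS with 0.5% NP-40 at 4°C, and the supernatant after 21,000xg for 90 min was measured by TMTpro 16plex LC-MS/MS with channel sums equalised. Reported thermal stability, relative to control samples and from duplicates, is a log2 fold change.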
# [2] = compound: CC1=C(C=C(C=C1)NC(=O)C2=CC(=CC=C2)N(C)C)NC(=O)C3=CC=C(C=C3)O
# How it was run: as §1
# [3] = compound: CC1=CC=C(C=C1)SC2=C3C=C(SC3=CN=C2)C(=O)N
# How it was run: as §1
# [4] = compound: CC1=NC(=CC=C1)C2=C(N=C(N2)C(C)(C)C)C3=CC4=NC=CN=C4C=C3
# How it was run: as §1
# Nexturastat A = compound: CCCCN(Cc1ccc(C(=O)NO)cc1)C(=O)Nc1ccccc1 [Nexturastat A]
# How it was run: as §1
# vemurafenib = compound: CCCS(=O)(=O)Nc1ccc(F)c(C(=O)c2c[nH]c3ncc(-c4ccc(Cl)cc4)cc23)c1F [vemurafenib]
# How it was run: as §1
# [5] = compound: CCCS(=O)(=O)Nc1ccc(F)c(C(=O)c2c[nH]c3ncc(Cl)cc23)c1F
# How it was run: as §1
# [6] = compound: CCCc1cc(C)[nH]c(=O)c1CNC(=O)c1cc(-c2ccnc(N3CCN(C)CC3)c2)cc2c1cnn2C(C)C
# How it was run: as §1
# givinostat = compound: CCN(CC)Cc1ccc2cc(COC(=O)Nc3ccc(C(=O)NO)cc3)ccc2c1 [givinostat]
# How it was run: as §1
# barasertib = compound: CCN(CCCOc1ccc2c(Nc3cc(CC(=O)Nc4cccc(F)c4)[nH]n3)ncnc2c1)CCOP(=O)(O)O [barasertib]
# How it was run: as §1
# UniProt P55263, sequence (P55263 whole entry, looked up): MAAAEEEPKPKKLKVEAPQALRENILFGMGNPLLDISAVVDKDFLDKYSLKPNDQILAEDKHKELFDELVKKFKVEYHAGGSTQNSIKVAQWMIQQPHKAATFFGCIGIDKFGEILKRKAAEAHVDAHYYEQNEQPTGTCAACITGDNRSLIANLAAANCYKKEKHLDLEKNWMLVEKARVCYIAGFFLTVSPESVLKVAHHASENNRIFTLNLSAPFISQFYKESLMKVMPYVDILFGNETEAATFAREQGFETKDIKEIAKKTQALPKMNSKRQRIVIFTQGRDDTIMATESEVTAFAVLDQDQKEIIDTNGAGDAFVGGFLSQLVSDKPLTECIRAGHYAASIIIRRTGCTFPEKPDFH
# UniProt P42330, sequence (P42330 whole entry, looked up): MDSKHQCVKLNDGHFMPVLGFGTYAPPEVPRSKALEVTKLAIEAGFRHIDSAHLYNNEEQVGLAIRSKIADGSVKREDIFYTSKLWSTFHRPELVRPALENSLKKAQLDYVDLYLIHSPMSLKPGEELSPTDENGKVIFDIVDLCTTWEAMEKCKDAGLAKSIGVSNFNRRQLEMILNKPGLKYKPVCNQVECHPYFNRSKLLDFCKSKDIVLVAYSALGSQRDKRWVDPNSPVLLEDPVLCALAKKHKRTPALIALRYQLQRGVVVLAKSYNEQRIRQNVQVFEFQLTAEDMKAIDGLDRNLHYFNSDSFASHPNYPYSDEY
# UniProt Q9ULC5, sequence (Q9ULC5 whole entry, looked up): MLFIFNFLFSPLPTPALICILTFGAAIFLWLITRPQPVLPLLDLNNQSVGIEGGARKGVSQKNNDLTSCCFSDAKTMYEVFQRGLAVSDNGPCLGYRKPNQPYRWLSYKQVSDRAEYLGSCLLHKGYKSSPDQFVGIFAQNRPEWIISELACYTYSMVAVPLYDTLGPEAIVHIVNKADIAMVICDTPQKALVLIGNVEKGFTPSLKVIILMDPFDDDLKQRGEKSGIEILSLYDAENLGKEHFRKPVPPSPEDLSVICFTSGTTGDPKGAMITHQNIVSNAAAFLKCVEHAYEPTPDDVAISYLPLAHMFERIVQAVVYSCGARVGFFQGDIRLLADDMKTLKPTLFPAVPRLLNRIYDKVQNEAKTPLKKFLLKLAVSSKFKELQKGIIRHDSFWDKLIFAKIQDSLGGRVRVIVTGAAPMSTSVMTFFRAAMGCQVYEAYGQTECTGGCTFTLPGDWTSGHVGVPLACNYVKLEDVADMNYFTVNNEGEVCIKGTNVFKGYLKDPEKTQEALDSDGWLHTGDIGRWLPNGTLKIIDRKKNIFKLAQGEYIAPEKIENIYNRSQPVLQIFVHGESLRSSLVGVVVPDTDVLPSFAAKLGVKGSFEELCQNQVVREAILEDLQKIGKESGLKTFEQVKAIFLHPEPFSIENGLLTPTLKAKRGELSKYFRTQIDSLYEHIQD
# UniProt Q9UKV5, sequence (Q9UKV5 whole entry, looked up): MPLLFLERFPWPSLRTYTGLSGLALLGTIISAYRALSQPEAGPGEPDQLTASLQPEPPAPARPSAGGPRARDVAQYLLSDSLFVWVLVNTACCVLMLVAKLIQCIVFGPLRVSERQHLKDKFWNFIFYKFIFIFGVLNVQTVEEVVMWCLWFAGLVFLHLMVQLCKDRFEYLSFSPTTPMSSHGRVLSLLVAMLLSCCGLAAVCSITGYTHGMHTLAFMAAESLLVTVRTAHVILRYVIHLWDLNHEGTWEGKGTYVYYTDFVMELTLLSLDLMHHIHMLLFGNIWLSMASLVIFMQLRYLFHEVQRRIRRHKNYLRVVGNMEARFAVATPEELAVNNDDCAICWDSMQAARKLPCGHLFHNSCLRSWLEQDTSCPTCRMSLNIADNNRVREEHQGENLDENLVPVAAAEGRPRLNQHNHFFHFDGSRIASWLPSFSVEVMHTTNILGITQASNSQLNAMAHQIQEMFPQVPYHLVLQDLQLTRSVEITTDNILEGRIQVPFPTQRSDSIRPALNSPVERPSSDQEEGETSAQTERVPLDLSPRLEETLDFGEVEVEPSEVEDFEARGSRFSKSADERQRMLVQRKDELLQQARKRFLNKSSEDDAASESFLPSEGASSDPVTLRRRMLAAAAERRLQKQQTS
# UniProt Q8N2F6, sequence (Q8N2F6 whole entry, looked up): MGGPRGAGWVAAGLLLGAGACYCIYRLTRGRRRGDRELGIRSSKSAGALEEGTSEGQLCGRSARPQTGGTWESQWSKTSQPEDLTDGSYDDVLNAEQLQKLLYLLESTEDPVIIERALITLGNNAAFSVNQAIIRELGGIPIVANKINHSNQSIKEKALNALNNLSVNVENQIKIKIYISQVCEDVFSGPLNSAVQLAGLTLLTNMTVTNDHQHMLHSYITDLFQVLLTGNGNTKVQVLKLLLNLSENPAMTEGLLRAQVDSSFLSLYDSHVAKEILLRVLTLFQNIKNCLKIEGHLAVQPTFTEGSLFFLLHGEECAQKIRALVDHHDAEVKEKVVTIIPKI
# UniProt O15440, sequence (O15440 whole entry, looked up): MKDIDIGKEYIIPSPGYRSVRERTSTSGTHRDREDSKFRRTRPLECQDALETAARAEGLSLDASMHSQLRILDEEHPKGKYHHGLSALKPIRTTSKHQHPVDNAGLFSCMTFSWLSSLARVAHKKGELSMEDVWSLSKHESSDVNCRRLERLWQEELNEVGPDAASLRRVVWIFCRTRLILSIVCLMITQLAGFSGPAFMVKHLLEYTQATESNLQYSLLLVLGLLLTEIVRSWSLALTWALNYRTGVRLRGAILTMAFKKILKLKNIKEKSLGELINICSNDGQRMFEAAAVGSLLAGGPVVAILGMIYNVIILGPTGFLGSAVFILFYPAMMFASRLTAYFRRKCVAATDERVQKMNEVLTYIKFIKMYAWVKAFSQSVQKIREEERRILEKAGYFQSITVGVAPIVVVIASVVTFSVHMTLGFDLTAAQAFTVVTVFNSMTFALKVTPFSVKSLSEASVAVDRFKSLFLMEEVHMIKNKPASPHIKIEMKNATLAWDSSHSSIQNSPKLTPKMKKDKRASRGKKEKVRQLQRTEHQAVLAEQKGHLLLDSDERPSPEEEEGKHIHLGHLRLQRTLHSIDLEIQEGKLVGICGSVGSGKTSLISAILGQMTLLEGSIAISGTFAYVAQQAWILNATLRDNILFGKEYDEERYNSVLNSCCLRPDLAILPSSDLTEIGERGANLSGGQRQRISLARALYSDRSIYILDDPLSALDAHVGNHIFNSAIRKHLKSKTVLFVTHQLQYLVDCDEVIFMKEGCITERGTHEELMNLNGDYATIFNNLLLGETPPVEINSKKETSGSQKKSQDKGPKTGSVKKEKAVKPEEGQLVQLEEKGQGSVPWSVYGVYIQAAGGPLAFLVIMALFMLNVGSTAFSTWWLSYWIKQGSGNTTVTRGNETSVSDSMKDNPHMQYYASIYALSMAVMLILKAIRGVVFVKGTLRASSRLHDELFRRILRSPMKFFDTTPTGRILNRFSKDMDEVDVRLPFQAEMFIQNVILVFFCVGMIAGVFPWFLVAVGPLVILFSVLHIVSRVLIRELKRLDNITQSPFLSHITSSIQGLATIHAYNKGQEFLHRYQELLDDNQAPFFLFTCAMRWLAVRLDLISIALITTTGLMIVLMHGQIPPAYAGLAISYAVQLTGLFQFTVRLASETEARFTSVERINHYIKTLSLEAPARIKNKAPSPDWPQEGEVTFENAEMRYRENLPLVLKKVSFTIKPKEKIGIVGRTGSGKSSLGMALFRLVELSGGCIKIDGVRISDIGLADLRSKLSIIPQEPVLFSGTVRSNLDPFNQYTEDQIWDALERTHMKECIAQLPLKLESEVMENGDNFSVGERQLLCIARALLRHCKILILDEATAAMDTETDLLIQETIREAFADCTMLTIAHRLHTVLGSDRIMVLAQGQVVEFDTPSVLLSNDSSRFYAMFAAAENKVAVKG
# UniProt P30043, sequence (P30043 whole entry, looked up): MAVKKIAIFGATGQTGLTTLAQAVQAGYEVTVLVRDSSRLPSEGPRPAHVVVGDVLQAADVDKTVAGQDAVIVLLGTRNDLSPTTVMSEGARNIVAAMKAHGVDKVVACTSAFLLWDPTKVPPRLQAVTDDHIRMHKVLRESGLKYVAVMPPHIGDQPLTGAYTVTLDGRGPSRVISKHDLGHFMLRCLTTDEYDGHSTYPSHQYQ
# UniProt Q9UII2, sequence (Q9UII2 whole entry, looked up): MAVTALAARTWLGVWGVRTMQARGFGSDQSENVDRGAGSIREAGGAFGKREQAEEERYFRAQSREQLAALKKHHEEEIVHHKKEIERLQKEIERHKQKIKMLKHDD
# UniProt Q9UI12, sequence (Q9UI12 whole entry, looked up): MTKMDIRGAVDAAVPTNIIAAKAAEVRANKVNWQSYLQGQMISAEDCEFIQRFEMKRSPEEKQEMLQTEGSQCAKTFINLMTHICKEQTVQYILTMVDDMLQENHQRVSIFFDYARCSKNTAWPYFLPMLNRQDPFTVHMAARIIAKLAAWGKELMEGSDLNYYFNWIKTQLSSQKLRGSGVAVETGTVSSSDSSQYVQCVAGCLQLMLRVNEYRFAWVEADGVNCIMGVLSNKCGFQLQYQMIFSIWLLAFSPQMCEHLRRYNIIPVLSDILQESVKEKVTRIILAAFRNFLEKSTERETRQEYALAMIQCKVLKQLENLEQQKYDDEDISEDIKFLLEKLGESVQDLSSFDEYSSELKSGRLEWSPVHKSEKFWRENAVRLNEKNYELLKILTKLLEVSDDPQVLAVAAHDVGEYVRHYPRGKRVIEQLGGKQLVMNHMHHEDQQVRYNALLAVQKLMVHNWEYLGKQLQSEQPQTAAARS
# UniProt P54709, sequence (P54709 whole entry, looked up): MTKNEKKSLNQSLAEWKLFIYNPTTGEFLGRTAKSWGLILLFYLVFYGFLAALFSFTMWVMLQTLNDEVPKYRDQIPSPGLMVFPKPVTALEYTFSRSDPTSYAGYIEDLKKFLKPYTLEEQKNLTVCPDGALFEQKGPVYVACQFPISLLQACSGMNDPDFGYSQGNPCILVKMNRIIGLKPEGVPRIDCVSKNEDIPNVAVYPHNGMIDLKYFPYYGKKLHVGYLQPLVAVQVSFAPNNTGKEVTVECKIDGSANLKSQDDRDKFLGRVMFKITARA
Target,log2 fold change [1],log2 fold change [2],log2 fold change [3],log2 fold change [4],log2 fold change (Nexturastat A),log2 fold change (vemurafenib),log2 fold change [5],log2 fold change [6],log2 fold change (givinostat),log2 fold change (barasertib)
ATIC (UniProt P31939),0.083,-0.022,0.059,0.022,-0.076,0.025,0.052,0.019,-0.036,0.013
APOB (UniProt P04114),-0.039,0.134,0.146,0.032,-0.049,-0.006,0.095,-0.853 (active),0.074,-0.012
ATP6V1H (UniProt Q9UI12),0.028,-0.016,0.045,0.014,-0.008,-0.004,0.077,0.022,0.03,0.018
AMFR (UniProt Q9UKV5),-0.013,0.01,-0.029,-0.104,-0.033,0.005,0.009,-0.042,0.086,0.041
ATP1B3 (UniProt P54709),0,-0.015,-0.02,0.046,-0.065,0.005,-0.036,-0.018,-0.055,-0.021
ALG3 (UniProt Q92685),0.108,0.002,0.113,0.376 (active),0.008,-0.076,0.123,-0.079,-0.09,0
BST2 (UniProt Q10589),0.059,0.014,-0.003,-0.011,0.023,0,-0.029,-0.095,0.053,-0.097
ATP9B (UniProt O43861),-0.185,-0.007,-0.054,0.061,0.013,-0.05,0.01,-0.03,0.085,0.013
BLVRB (UniProt P30043),0.094,-0.023,-0.025,0.027,-0.014,0.069,0.063,0.037,0.03,0.025
ALDH2 (UniProt P05091),0.089,0.03,0.039,0.029,-0.264 (active),0.044,-0.011,-0.012,0.016,0.003
ATP5IF1 (UniProt Q9UII2),-0.035,0.009,-0.005,0.021,-0.041,-0.078,-0.043,-0.022,-0.005,0.026
AGPAT3 isoform 3 (UniProt Q9NRZ7),0.019,0,0.016,0.003,-0.076,-0.001,0.043,-0.039,0.008,0.057
ADH5 (UniProt P11766),0.004,0.008,0.043,0.009,-0.103,-0.007,0.008,-0.046,-0.01,-0.023
ARL1 (UniProt P40616),0.057,-0.012,0.162,0.054,-0.119,0.037,0.116,0.071,0.07,0.007
AIFM2 (UniProt Q9BRQ8),0.013,0,0,-0.017,0.019,-0.036,-0.026,0.021,0.011,-0.024
ADK (UniProt P55263),0.03,-0.027,0,-0.011,-0.04,-0.013,-0.046,0.106,-0.076,-0.026
APLP2 (UniProt Q06481),0.088,-0.043,-0.003,-0.009,-0.053,-0.033,0.011,0.018,-0.041,-0.04
ATP1A4 (UniProt Q13733),0.017,0.029,0.141,0.065,-0.03,-0.137,-0.08,-0.026,-0.216,0
ABHD16A (UniProt O95870),0.01,-0.084,-0.051,-0.057,0.118,-0.001,-0.036,0.09,0.037,0.008
ARFRP1 (UniProt Q13795),0.138,0.003,0.082,0.069,-0.048,0.033,0,0.046,0.012,-0.015
ABCC5 (UniProt O15440),0.107,-0.033,0.035,-0.073,0.007,-0.183,-0.031,0.1,0.028,0.026
AKR1C3 (UniProt P42330),-0.034,-0.207,0.268,-0.007,0.022,-0.032,0.066,0.289,-0.003,0.014
ALDH9A1 isoform 3 (UniProt P49189),0.01,0.012,0.03,0.01,-0.049,0.006,0.006,-0.019,-0.005,0.01
ABITRAM (UniProt Q9NX38),0.011,-0.036,0.062,0.027,-0.114,0,0.095,-0.252,–,0.03
AIF1 (UniProt P55008),-0.042,-0.039,-0.056,–,0.048,-0.112,0,–,-0.057,-0.102
ARFGEF1 (UniProt Q9Y6D6),-0.03,-0.013,-0.014,0,-0.042,0.035,0.041,0.155,0.029,-0.015
ACSL5 isoform 3 (UniProt Q9ULC5),0.106,0.061,-0.025,0.088,-0.009,0.001,0.083,-0.019,-0.023,0.013
BMP2K (UniProt Q9NSY1),0.01,0.033,-0.017,-0.011,0.126,0.011,0.01,-0.04,0.007,-0.014
ARMC10 (UniProt Q8N2F6),0.03,-0.087,-0.019,-0.046,0.056,0.12,0.074,0.072,0.063,0.019
ANK2 (UniProt Q01484),-0.11,-0.031,0.019,0.026,–,-0.026,0.012,0.053,-0.047,0.031
